Compound activity from PubChem BioAssay.
D1 PAM – human D1 dopamine receptor positive modulation; AID 504651; 0.036% of 360,000 active; P21728; HEK293 TREx D1 cells, calcium flux, dopamine EC20 potentiation; potentiation, % at 10 µM; in the data active means potentiation above about 30%; further: 0% is about no effect
Target sequence (P21728 whole entry, looked up): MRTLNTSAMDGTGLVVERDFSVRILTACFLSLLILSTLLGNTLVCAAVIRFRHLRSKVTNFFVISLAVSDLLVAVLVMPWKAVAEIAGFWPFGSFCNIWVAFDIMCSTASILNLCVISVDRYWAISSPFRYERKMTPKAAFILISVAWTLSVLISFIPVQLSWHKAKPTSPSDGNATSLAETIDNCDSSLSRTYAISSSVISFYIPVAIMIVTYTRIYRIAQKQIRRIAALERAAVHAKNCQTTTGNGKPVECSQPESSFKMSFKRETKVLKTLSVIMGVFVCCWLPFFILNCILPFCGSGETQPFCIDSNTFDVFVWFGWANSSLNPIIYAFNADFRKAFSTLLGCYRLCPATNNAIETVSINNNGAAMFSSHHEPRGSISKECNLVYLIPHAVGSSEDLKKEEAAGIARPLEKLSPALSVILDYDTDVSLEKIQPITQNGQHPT
D1 agonist – agonists of human D1 dopamine receptor; P21728; HEK293 T-REx D1 cells, calcium flux, agonist mode; activation, % at 2 µM; 1% of 360,000 active; AID 504660; in the data active means activation above about 30%; further: 0% is about no effect
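Inducible HEK293 T-REx D1 cells, force-coupled to calcium signalling, were plated at 4000 cells/well with tetracycline and held overnight at 30 C. After no-wash calcium dye loading, compound-evoked calcium rise over 180 s flagged agonists.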
D1 antagonist – human D1 dopamine receptor antagonism | 3.2% of 360,000 active | HEK293 TREx D1 cells, calcium flux, dopamine EC80; stronger effect = lower value | activity change, negative = inhibition, % at 10 µM; in the data active means activity change below about -30%; further: on the % scale 0 is the no-effect control and ±100 the full control effect
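After overnight tetracycline induction at 30 C, force-coupled D1 HEK293 cells took up a no-wash calcium dye at room temperature. Compounds were added and monitored 180 s, and the response to EC80 dopamine was then recorded.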
DRD3 agonist – D3 dopamine receptor (human) agonism. 0.58% of 410,000 active. max activation, %. P35462. AID 652048. D3R DiscoveRx beta-arrestin cells, luminescence, 90 min; in the data active means max activation above about 30%; further: 0% is about no effect
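Agonist-mode cell screen: cells plated at 1500/well and incubated overnight at 37 °C, then exposed to library compounds for 90 min at 37 °C. Detection reagent was added for 30–60 min at room temperature, and luminescence was read.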
D3 antag – D3 dopamine receptor (human) antagonism; AID 652054; D3R cells, DiscoveRx beta-arrestin luminescence, antagonist mode; stronger effect = lower value; 2.5% of 360,000 active; P35462; max response, negative = inhibition, %; in the data active means max response below about -50%; further: on the % scale 0 is the no-effect control and ±100 the full control effect
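Cells expressing the human receptor were seeded at 1500 cells/well, incubated overnight at 37 degrees C in 5% CO2, then exposed to library compounds with dopamine controls for 90 minutes at 37 degrees C before luminescent detection.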
Starred values were filed as active, the others as inactive; ? = inconclusive; / = no result shown. A selection: hits, their analogues and other compounds. The true share with any hit is near 6%.

SMILES	D1 PAM	D1 agonist	D1 antagonist	DRD3 agonist	D3 antag
CSc1ccccc1C(=O)NCCOc1cccc(C)c1	-4	3	-50*	2	-2
O=C(CCCn1c(=O)[nH]c2cc(Cl)ccc2c1=O)NCCCN1CCN(c2ccc(F)cc2)CC1	-12	-1	-66*	-15	-21
CC1=CC(C)(C)NC(=S)N1c1cccc(Cl)c1	/	/	/	7	3
Cc1ccc(Cl)cc1NC(=O)Cn1c(=O)n(CCCS(=O)(=O)C2CCCCC2)c(=O)c2ccccc21	-3	2	20	-10	/
COc1cccc(Nc2nc3ccccc3nc2NS(=O)(=O)c2ccc(NC(C)=O)cc2)c1	-7	4	6	-7	-28
COC(=O)C1=CN(c2ccc3c(c2)OCO3)C(N)=C(C#N)C1c1ccc(-c2ccccc2)cc1 (stereo unspecified)	/	/	/	-5	?
COc1ccccc1Nc1c2ccccc2nc2ccccc12	-6	3	-52*	4	4
N#C/C(=C\c1ccc(N2CCOCC2)o1)c1nc2ccccc2[nH]1	-2	64*	-20	-3	-13
CCn1c(N2CCN(C(=O)NC3CCCCC3)CC2)nc2ccccc21	-1	-1	2	-4	4
COc1ccc(-c2nc3cc(C)ccn3c2NCc2ccc3c(c2)OCO3)cc1	0	3	-31*	-2	-9
CS(=O)(=O)Nc1ccccc1C(=O)Nc1cccc(Cl)c1	-1	38*	-33*	12	25
CCCCOc1ccc(C(=O)Nc2ccc(CN3CCOCC3)cc2)cc1	-7	19	-36*	-6	4
O=C(CCC1CCCC1)N1CCN(S(=O)(=O)c2ccc(Br)cc2)CC1	-8	0	-31*	-4	-11
CC(=O)c1cccc(NC(=O)CSc2nnc3ccc(-c4ccc(Cl)cc4)nn23)c1	-1	-1	/	-13	/
O=C(Nc1nc(Nc2cc(F)cc(F)c2)nc(NC2CCCC2)n1)OCc1ccccc1	-4	7	10	/	/
OCCNCC(O)CN1c2ccccc2Sc2ccccc21 (stereo unspecified)	-11	7	-31*	-29	?
CC(C)Oc1ccc(C(=O)Nc2ccc(S(=O)(=O)N3CCN(C)CC3)cc2)cc1	-21	4	-53*	11	2
